Screening results (PubChem)
The list is not random: actives were taken first. Their share in the collection is about 3.2%.
ClpP mod: qHTS Assay for Activators of ClpP; ATP-dependent Clp protease proteolytic subunit (Bacillus subtilis (strain 168)), P80244; purified B. subtilis ClpP, FRET peptide cleavage, 20 min; Potency, µM (highest dose often 57.5 µM), for inactives: at the top dose activity change, negative = active; 340,000 compounds, 1.9% hits; AID 651965, 2013; active = well fitted falling curve with a large enough effect; inconclusive = small, poorly fitted or top-dose-only effect; inactive = no such curve, though single readings can be large or run the other way; note: the source files actives as falling curves though it sought activators and does not explain the sign; nearly all actives have a fitted effect of over 65% in size
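FRET quenching reversal measured ClpP activation: 10 microg/mL B. subtilis ClpP at pH 8 with the FRET-FV decapeptide, read at 430 nm after 320 nm excitation. The 20-min minus 0-min signal was scaled between DMSO/no-enzyme wells and ADEP (5.8 microM final).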
GLP1R inv ag: acts as inverse agonist at human GLP-1 receptor; HEK293 GLP-1R CRE-luciferase, luminescence, 24 h; GLP-1R form is constitutively active; Potency, µM (highest dose often 38.3 µM), inactives show at the top dose activity change, negative = inhibition, hits mostly inhibitors; 410,000 compounds, 1.6% hits; note: % is set by controls: 0 for no effect and ±100 for the full control effect; nearly all actives have a fitted effect of over 55% in size
Target sequence (P43220 whole entry, looked up): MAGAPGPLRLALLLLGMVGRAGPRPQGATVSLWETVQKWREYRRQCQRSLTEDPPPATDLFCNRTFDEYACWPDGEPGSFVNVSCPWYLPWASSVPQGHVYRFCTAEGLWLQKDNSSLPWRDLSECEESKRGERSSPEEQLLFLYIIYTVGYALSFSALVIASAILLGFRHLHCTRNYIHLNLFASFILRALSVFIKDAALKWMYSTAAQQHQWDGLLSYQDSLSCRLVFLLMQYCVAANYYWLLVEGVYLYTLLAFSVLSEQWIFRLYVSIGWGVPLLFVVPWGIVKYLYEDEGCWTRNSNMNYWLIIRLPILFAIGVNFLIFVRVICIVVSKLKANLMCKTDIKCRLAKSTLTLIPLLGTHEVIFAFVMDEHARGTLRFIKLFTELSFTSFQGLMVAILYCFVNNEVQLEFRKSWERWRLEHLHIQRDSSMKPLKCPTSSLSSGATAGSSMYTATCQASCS
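HEK293 cells stably co-expressing a cAMP-responsive luciferase reporter and constitutively active GLP-1R were seeded, incubated 12 h, then exposed to compounds for 24 h at 37 C. Luminescence was read 12 min after detection reagent; inverse agonists lower signal.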
GLP1R ag: activates the human GLP-1 receptor | P43220 | HEK293 GLP-1R CRE-luciferase, luminescence, 4-6 h; cells express a hypersensitive GLP-1R form | Potency, µM (highest dose often 45.6 µM), without a hit: at the top dose activation, usual class: activators | 380,000 compounds, 0.007% hits; note: % of control where 0% means no effect
GLP1R cytotox: cytotoxic in the GLP-1 receptor inverse agonist counter-screen; AID 624418; Potency, µM (series often up to 38.3 µM), for the others: at the highest dose activity change, negative = inhibition, actives largely listed as inhibitors; 410,000 compounds, 0.13% hits; HEK293 cAMP-luciferase reporter cells, luminescence, 24 h;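 note: loss of luciferase light is scored as toxicity; % is set by controls: 0 for no effect and ±100 for the full control effect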
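Seeding density was 200 cells/uL; after overnight-length (12 h) culture, 23 nL compounds went on for 24 h at 37 °C. Readout used a luciferase detection reagent, luminescence taken after 12 min at room temperature.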
The depositor's hits bear a star; ? = inconclusive; / = no result given; ! = not confirmed by another sample; [ ] = remark or other dose. Unless noted, calls come from the whole dose curve; as a rule, active = well fitted curve in the direction sought with a large enough effect; inconclusive = small, poorly fitted or top-dose-only effect, or another doubt; inactive = no such curve, though single readings can be large; an effect the other way counts as inactive or inconclusive. Potency is the fitted concentration of half-maximal effect.

SMILES | ClpP mod | GLP1R inv ag | GLP1R ag | GLP1R cytotox
Cc1ccc(SCC(=O)Nc2ccc(-c3nc4ccccc4[nH]3)cc2)cc1 | 25.1µM* | -13.2% | -25.2% | -14.5%
COc1ccc(CCN(C)C(=O)CSc2nnc(C3CC3)n2N)cc1OC | 25.1µM* | 41.8% | 8.4% | -1.3%
CCOc1ccc(CCNC(=O)c2cc3cccc4c3n2CCS4)cc1 | 22.4µM* | ? | / | 0.5%
CCOC(=O)C1(CCOc2ccccc2)CCN(Cc2ccccc2O)CC1 | / | ? | 5.0% | -1.0%
CCn1ccc2cc(S(=O)(=O)N3CCCN(C(=O)Nc4ccccc4OC)CC3)ccc21 | -7.8% | 14.8% | 27.2% | 3.8%
CCOC(=O)N1CCN(C(=O)CN(c2ccc(C)cc2C)S(=O)(=O)c2ccccc2)CC1 | 1.2% | -0.8% | 8.8% | -0.7%
Cc1ccc2c(c1)N(C(=O)N1CCC(C(=O)NC3CCCCCC3)CC1)CC(C)O2 (centres undefined) | 0.8% | 7.0% | / | 4.9%
N#CC(C(=O)NCCc1ccccc1)c1nc2ccccc2nc1N1CCCCC1 (centres undefined) | -3.1% | 11.8% | 3.0% | 94.7%
O=C(O)c1ccc(N/N=C/c2c(F)cccc2Cl)cc1 | 1.6% | 5.01µM* | -4.6% | -2.2%
CCOC(=O)CCCSc1nc(-c2ccc3c(c2)OCO3)cc(C(F)(F)F)c1C#N | 15.8µM* | 86.7% | -2.9% | 83.3%
COc1ccccc1N1CCN(C(=O)c2cc3c(s2)-c2ccccc2OC3)CC1 | 14.1µM* | ? | 2.4% | -18.5%
Cc1ccc(S(=O)(=O)c2cn(C)c3cc(N4CCN(C)CC4)c(F)cc3c2=O)cc1 | 25.1µM*! | 5.5% | -1.0% | -15.1%
CCOc1ccccc1NC(=O)CSc1nc2ccccc2nc1N1CCOCC1 | -8.0% | 10µM* | 4.8% | 6.1%
Fc1cc(Br)ccc1NC(=S)Nc1ccccc1 | 28.2µM* | 18.6% | -3.1% | 1.9%
Nc1nc2[nH]cc(CCc3ccc(C(=O)NC(CCC(=O)O)C(=O)O)cc3)c2c(=O)[nH]1 (centres undefined) | / | / | 2.4% | /
CC(C)N1CCC2(CC1)N=C(c1ccc3c(c1)OCO3)CC(c1cc(Cl)ccc1O)N2 (centres undefined) | 50.5% | 11.2µM* | -40.1% | ?
Cc1cc(=O)oc2cc(OCC(=O)N3CCOCC3)ccc12 | 15.8µM* | 2.5% | 4.2% | 1.4%
O=c1ccc(N=Nc2ccccc2)ccc1O | / | ? | 2.4% | 11.2µM*
CCOC(=O)[C@]12CCCC=C1N(Cc1ccccc1)C(=O)[C@H](CC(=O)NCC13CC4CC(CC(C4)C1)C3)C2 | -3.5% | ? | / | -0.4%
CCN(CC)CCCCN1c2ccccc2Sc2ccccc21 | / | 5.01µM* | -1.8% | ?
CCC1CCCCN1S(=O)(=O)c1cc(C(=O)Nc2ccc(C)c(F)c2)ccc1F (centres undefined) | -8.5% | 10µM* | / | -7.8%
CC(=O)Nc1cccc(Oc2ncnc3scc(-c4ccc(C)cc4)c23)c1 | -1.0% | ? | 11.7% | -23.0%
CCCC(=O)Nc1ccc(C(=O)N/N=C/c2ccc([N+](=O)[O-])o2)cc1 | 31.6µM* | ? | -10.6% | -24.8%
Cc1cc(=O)oc2cc(OCC(=O)NCc3cccnc3)ccc12 | 25.1µM* | 22.3% | -1.9% | 12.9%
NCC1O[C@@H](OC2C(N)C[C@H](N)[C@@H](O[C@H]3OC(CO)C(O)C(N)C3O)C2O)C(N)C(O)C1O (some centres undefined) | / | / | -1.7% | /
SMILES | ClpP mod | GLP1R inv ag | GLP1R ag | GLP1R cytotox
OC(CNCCc1ccccc1)c1ccccc1 (centres undefined) | -1.0% | 6.0% | 27.1% | 2.0%
Cc1ccc(Nc2nc(-c3cccs3)cs2)nc1 | -6.5% | 3.55µM* | -4.9% | -22.0%
Cc1cc(Cl)ccc1NC(=O)CN1CCCC1 | / | 5.5% | 10.3% | 8.0%
COc1ccc(C(CCN2CCOCC2)c2c(O)cc(OC)cc2OC)cc1 (centres undefined) | 2.2% | 5.8% | -8.1% | -8.1%
CC1(C)CC(=O)c2sc(NC(=O)CN3CCCCC3)nc2C1 | 15.8µM* | ? | -14.6% | -10.9%
COc1ccccc1C(=O)NC(CCSC)C(=O)NNC(=O)c1ccc(F)cc1 (centres undefined) | 28.2µM* | 10.8% | -13.9% | 16.3%
CCOc1ncccc1C(=O)OCC(=O)Nc1ccc(-c2nc3ccc(C)cc3s2)cc1 | 3.55µM* | -18.3% | -3.1% | 9.8%
CCCc1ccc(OCC(=O)Nc2sc3c(c2C(=O)OCC)CCC(C(C)(C)C)C3)cc1 (centres undefined) | -3.2% | 0.2% | / | 9.8%
